Test results reported in PubChem BioAssay AID1159580 (chemical genetic matrix, 2015).
The whole screen tested about 5,500 compounds, of which about 2,000 (36%) were called active. Another 18% or so got no clear call; they are omitted. Rule as the data show it: active = normalized growth mostly below about 0.91 (no sharp cut-off); inconclusive = no clear call, values can overlap the other calls; inactive = mostly above about 0.92. The list shows a part of the results.

Assay: chemical genetic growth profiling, strain panel (AID 1159580);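 also: tested at 20 µM; growth read once vehicle control cultures reached saturation at 30 °C; 1 = growth at the plate median or of vehicle wells; lower values mean less growth of the strain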
Settings: growth OD
[1] = S. cerevisiae deletion strains, locus YDL101C, strain DUN1, stronger effect = lower value
[2] = S. cerevisiae deletion strains, locus YHR030C, strain SLT2, stronger effect = lower value

Measured: normalized growth

OC(COc1ccc(F)cc1)(c1ccc(Cl)cc1)c1ccc(Cl)cc1
inactive: S. cerevisiae deletion strains, locus YAR019C, strain CDC15, stronger effect = lower value 0.991 | S. cerevisiae deletion strains, locus YBL105C, strain PKC1, stronger effect = lower value 0.985 | S. cerevisiae deletion strains, locus YBR135W, strain CKS1, stronger effect = lower value 0.984 | S. cerevisiae deletion strains, locus YBR136W, strain MEC1, stronger effect = lower value 1 | S. cerevisiae deletion strains, locus YBR160W, strain CDC28, stronger effect = lower value 0.982 | S. cerevisiae deletion strains, locus YDL017W, strain CDC7, stronger effect = lower value 0.988 | S. cerevisiae deletion strains, locus YDL028C, strain MPS1, stronger effect = lower value 0.985 | [1] 0.974 | S. cerevisiae deletion strains, locus YDL108W, strain KIN28, stronger effect = lower value 0.978 | S. cerevisiae deletion strains, locus YDL132W, strain cdc53, stronger effect = lower value 0.987 | S. cerevisiae deletion strains, locus YDL214C, strain PRR2, stronger effect = lower value 0.985 | S. cerevisiae deletion strains, locus YDR052C, strain DBF4, stronger effect = lower value 0.989 | S. cerevisiae deletion strains, locus YDR054C, strain cdc34, stronger effect = lower value 0.993 | S. cerevisiae deletion strains, locus YDR226W, strain ADK1, stronger effect = lower value 0.983 | S. cerevisiae deletion strains, locus YDR477W, strain SNF1, stronger effect = lower value 0.996 | S. cerevisiae deletion strains, locus YER123W, strain YCK3, stronger effect = lower value 0.96 | S. cerevisiae deletion strains, locus YER133W, strain GLC7, stronger effect = lower value 0.987 | S. cerevisiae deletion strains, locus YFL009W, strain cdc4, stronger effect = lower value 0.993 | S. cerevisiae deletion strains, locus YFL029C, strain CAK1, stronger effect = lower value 0.988 | S. cerevisiae deletion strains, locus YFR003C, strain YPI1, stronger effect = lower value 0.989 | S. cerevisiae deletion strains, locus YFR019W, strain FAB1, stronger effect = lower value 1 | S. cerevisiae deletion strains, locus YFR028C, strain CDC14, stronger effect = lower value 0.986 | S. cerevisiae deletion strains, locus YGR040W, strain KSS1, stronger effect = lower value 0.981 | S. cerevisiae deletion strains, locus YGR052W, strain FMP48, stronger effect = lower value 1.08 | S. cerevisiae deletion strains, locus YGR092W, strain DBF2, stronger effect = lower value 0.962 | [2] 1.07 | S. cerevisiae deletion strains, locus YHR079C, strain IRE1, stronger effect = lower value 1.08 | S. cerevisiae deletion strains, locus YHR082C, strain KSP1, stronger effect = lower value 1.07 | S. cerevisiae deletion strains, locus YHR205W, strain SCH9, stronger effect = lower value 0.964 | S. cerevisiae deletion strains, locus YIL147C, strain SLN1, stronger effect = lower value 0.98 | S. cerevisiae deletion strains, locus YJL095W, strain BCK1, stronger effect = lower value 1.08 | S. cerevisiae deletion strains, locus YJL128C, strain PBS2, stronger effect = lower value 0.939 | S. cerevisiae deletion strains, locus YJL157C, strain FAR1, stronger effect = lower value 0.988 | S. cerevisiae deletion strains, locus YJR016C, strain ILV3, stronger effect = lower value 0.984 | S. cerevisiae deletion strains, locus YJR066W, strain TOR1 (second series), stronger effect = lower value 0.971 | S. cerevisiae deletion strains, locus YJR066W, strain TOR1, stronger effect = lower value 1.12 | S. cerevisiae deletion strains, locus YKL048C, strain ELM1, stronger effect = lower value 0.984 | S. cerevisiae deletion strains, locus YKL067W, strain YNK1, stronger effect = lower value 0.988 | S. cerevisiae deletion strains, locus YKL101W, strain HSL1, stronger effect = lower value 0.98 | S. cerevisiae deletion strains, locus YKL193C, strain SDS22, stronger effect = lower value 0.991 | S. cerevisiae deletion strains, locus YKL203C, strain TOR2, stronger effect = lower value 1.08 | S. cerevisiae deletion strains, locus YLR113W, strain HOG1, stronger effect = lower value 0.957 | S. cerevisiae deletion strains, locus YLR133W, strain CKI1, stronger effect = lower value 0.989 | S. cerevisiae deletion strains, locus YLR403W, strain SFP1, stronger effect = lower value 1 | S. cerevisiae deletion strains, locus YML070W, strain DAK1, stronger effect = lower value 0.99 | S. cerevisiae deletion strains, locus YMR001C, strain CDC5, stronger effect = lower value 0.984 | S. cerevisiae deletion strains, locus YMR205C, strain PFK2 (second series), stronger effect = lower value 0.995 | S. cerevisiae deletion strains, locus YMR277W, strain FCP1, stronger effect = lower value 0.992 | S. cerevisiae deletion strains, locus YNL006W, strain LST8, stronger effect = lower value 0.998 | S. cerevisiae deletion strains, locus YNL020C, strain ARK1, stronger effect = lower value 0.988 | S. cerevisiae deletion strains, locus YNL161W, strain CBK1, stronger effect = lower value 0.988 | S. cerevisiae deletion strains, locus YNL183C, strain NPR1, stronger effect = lower value 1.09 | S. cerevisiae deletion strains, locus YNL207W, strain RIO2, stronger effect = lower value 0.997 | S. cerevisiae deletion strains, locus YNL222W, strain SSU72, stronger effect = lower value 0.991 | S. cerevisiae deletion strains, locus YNL307C, strain MCK1 (second series), stronger effect = lower value 0.981 | S. cerevisiae deletion strains, locus YOL078W, strain AVO1, stronger effect = lower value 0.994 | S. cerevisiae deletion strains, locus YOL136C, strain PFK27, stronger effect = lower value 0.966 | S. cerevisiae deletion strains, locus YOR061W, strain CKA2, stronger effect = lower value 0.988 | S. cerevisiae deletion strains, locus YOR119C, strain RIO1, stronger effect = lower value 1.02 | S. cerevisiae deletion strains, locus YOR231W, strain MKK1, stronger effect = lower value 1.06 | S. cerevisiae deletion strains, locus YOR329C, strain SCD5, stronger effect = lower value 0.984 | S. cerevisiae deletion strains, locus YPL031C, strain PHO85, stronger effect = lower value 0.981 | S. cerevisiae deletion strains, locus YPL153C, strain RAD53, stronger effect = lower value 0.984 | S. cerevisiae deletion strains, locus YPL204W, strain HRR25, stronger effect = lower value 0.986 | S. cerevisiae deletion strains, locus YPL209C, strain IPL1, stronger effect = lower value 0.992 | S. cerevisiae deletion strains, locus YPL256C, strain CLN2, stronger effect = lower value 1.07 | S. cerevisiae deletion strains, locus YPR025C, strain CCL1, stronger effect = lower value 0.992 | S. cerevisiae deletion strains, locus YPR106W, strain ISR1, stronger effect = lower value 0.983 | S. cerevisiae deletion strains, locus YPR111W, strain DBF20, stronger effect = lower value 0.984 | S. cerevisiae deletion strains, strain NNK1, stronger effect = lower value 0.992 | S. cerevisiae deletion strains, strain TSCII, stronger effect = lower value 0.991

O=S(=O)(Oc1ccc(OCc2ccccc2)cc1)c1cc(Cl)cc(Cl)c1
inactive: S. cerevisiae deletion strains, locus YAL013W, strain DEP1, stronger effect = lower value 1.01 | S. cerevisiae deletion strains, locus YBR229C, strain ROT2, stronger effect = lower value 1.01 | S. cerevisiae deletion strains, locus YCL061C, strain MRC1, stronger effect = lower value 1.01 | [1] 0.987 | S. cerevisiae deletion strains, locus YDR150W, strain NUM1, stronger effect = lower value 1 | S. cerevisiae deletion strains, locus YEL061C, strain CIN8, stronger effect = lower value 0.959 | S. cerevisiae deletion strains, locus YGR078C, strain PAC10, stronger effect = lower value 1 | [2] 0.881 | S. cerevisiae deletion strains, locus YHR087W, strain rtc3, stronger effect = lower value 0.983 | S. cerevisiae deletion strains, locus YJL187C, strain SWE1, stronger effect = lower value 1 | S. cerevisiae deletion strains, locus YJR043C, strain POL32, stronger effect = lower value 1.01 | S. cerevisiae deletion strains, locus YJR075W, strain HOC1, stronger effect = lower value 1.01 | S. cerevisiae deletion strains, locus YLR039C, strain RIC1, stronger effect = lower value 1.01 | S. cerevisiae deletion strains, locus YLR058C, strain SHM2 (second series), stronger effect = lower value 1.01 | S. cerevisiae deletion strains, locus YLR085C, strain ARP6, stronger effect = lower value 0.943 | S. cerevisiae deletion strains, locus YLR262C, strain YPT6, stronger effect = lower value 0.985 | S. cerevisiae deletion strains, locus YML094W, strain GIM5, stronger effect = lower value 0.966 | S. cerevisiae deletion strains, locus YMR219W, strain ESC1, stronger effect = lower value 0.993 | S. cerevisiae deletion strains, locus YMR263W, strain SAP30, stronger effect = lower value 1.01 | S. cerevisiae deletion strains, locus YNL153C, strain GIM3, stronger effect = lower value 0.998 | S. cerevisiae deletion strains, locus YNL298W, strain CLA4 (second series), stronger effect = lower value 1.01 | S. cerevisiae deletion strains, locus YNL322C, strain KRE1, stronger effect = lower value 1 | S. cerevisiae deletion strains, locus YNR030W, strain Alg12, stronger effect = lower value 0.998 | S. cerevisiae deletion strains, locus YOL006C, strain TOP1, stronger effect = lower value 0.779 | S. cerevisiae deletion strains, locus YPL055C, strain LGE1, stronger effect = lower value 0.969 | S. cerevisiae deletion strains, locus YPL241C, strain CIN2, stronger effect = lower value 1 | S. cerevisiae deletion strains, locus YPR135W, strain CTF4, stronger effect = lower value 0.988 | S. cerevisiae strains, strain wild type, stronger effect = lower value 1
